Assay outcomes deposited in PubChem by Broad Institute.
RAD52 inh: RAD52 DNA annealing inhibitors, primary screen, biochemical, FRET, single point, set 2; inhibition, % at 18.7 µM; AID 651710, 2012; recombinant RAD52 DNA annealing, FRET fluorescence; DNA repair protein RAD52 homolog (Homo sapiens), P43351; 360,000 compounds, 0.46% hits;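 active = every replicate showing at least 50% inhibition; inconclusive = mean inhibition at least 50% but not in every replicate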
Target sequence (P43351 whole entry, looked up): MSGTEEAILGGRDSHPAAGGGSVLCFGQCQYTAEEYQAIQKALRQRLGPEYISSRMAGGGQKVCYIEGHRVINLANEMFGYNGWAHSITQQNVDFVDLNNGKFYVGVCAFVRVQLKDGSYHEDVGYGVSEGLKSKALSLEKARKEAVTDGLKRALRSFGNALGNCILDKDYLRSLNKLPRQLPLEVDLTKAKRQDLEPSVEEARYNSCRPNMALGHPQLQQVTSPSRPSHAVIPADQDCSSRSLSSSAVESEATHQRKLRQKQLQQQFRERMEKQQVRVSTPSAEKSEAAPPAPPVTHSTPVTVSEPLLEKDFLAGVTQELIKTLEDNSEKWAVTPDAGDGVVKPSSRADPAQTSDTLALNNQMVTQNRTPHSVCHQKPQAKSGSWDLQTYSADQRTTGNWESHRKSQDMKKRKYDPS
DENV2 CPE: inhibitors of DENV2 cytopathic effect, primary screen, cell-based, plate reader, single concentration | DENV2-infected cells, cytopathic effect rescue | AID 651640, 2012 | CPE inhibition, % at 9.99 µM | 350,000 compounds, 1.7% hits; in the data active = CPE inhibition above about 20%, passing the limit was not always enough; inconclusive = no clear call, values can overlap the other calls; tested in BHK-21 cells
FGF22 binding: binders of human FGF22 protein, primary screen, FGF22 synaptogenesis inhibitor project, biophysical, thermal shift, single point; Fibroblast growth factor 22 (Homo sapiens), Q9HCT0; recombinant FGF22 thermal shift, SYPRO orange fluorescence; percent of sucrose octasulfate shift, DMSO zero; activity (Tm shift, normalised), % at 9.99 µM; 340,000 compounds, 1.5% hits; AID 651658, 2012;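 active = mean Tm shift, scaled 0 neutral to 100 positive control, at about 1.3% or above, every replicate too, limit read from the data; inconclusive = no clear call, values can overlap the other calls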
AF4-AF9 inh: inhibitors of AF4 peptide binding to AF9, primary screen, biochemical, AlphaScreen, biotin-AF4 peptide, FLAG-AF9, single point; Protein AF-9 (Homo sapiens), P42568; inhibition, % at 10 µM; 350,000 compounds, 0.47% hits; AID 651704, 2012;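 active = every replicate reaching a set inhibition limit, whatever the replicate mean, cut at about 25% in these data; inconclusive = mean inhibition reaches that limit but some replicates miss it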
ERAP1 inh: human ERAP1 aminopeptidase inhibitors, primary screen, biochemical, single point, plate reader; Endoplasmic reticulum aminopeptidase 1 (Homo sapiens), Q9NZ08; recombinant ERAP1, Leu-AMC fluorescence, 60 min; inhibition, % at 10.7 µM; 340,000 compounds, 0.15% hits; AID 652197, 2013;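 active = mean replicate inhibition of at least 30%, or all replicates individually reaching that 30% level; inactive = mean below 30% and not every replicate reaching it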
Hits are given with their value; – = inactive; ? = inconclusive; · = not tested or not shown; ! = not confirmed by another sample. The list is not random: actives were taken first. Their share in the collection is about 4%.

SMILES	RAD52 inh	DENV2 CPE	FGF22 binding	AF4-AF9 inh	ERAP1 inh
C[C@@H]1CN([C@H](C)CO)C(=O)Cc2cc(NC(=O)CCC(F)(F)F)ccc2O[C@H]1CN(C)Cc1ccc(C(=O)Nc2ccccc2N)cc1	–	–	–	–	–
CCOC(=O)c1cc(NC(=O)NC2CCCCC2)c(C)nc1C	–	–	–	–	–
OCc1ccccc1CN1CCCCCC1	–	–	–	–	–
O=C(CNC(=O)c1ccc(Br)cc1)NC1=NCCS1	–	–	–	–	–
CC(C)NC(=O)N(C)C[C@H]1OCCCC[C@@H](C)Oc2ccc(NC(=O)c3ccccc3)cc2C(=O)N([C@@H](C)CO)C[C@H]1C	–	–	–	–	–
COc1ccc(NC(=O)[C@@H](NC(N)=O)C(C)C)cc1Cl	–	–	44	–	–
COc1ccc(/C=C2\SC(=O)N(CC(=O)Nc3cccnc3)C2=O)cc1OC	–	23	–	–	–
COc1ccc(NC(=O)N(C)C[C@@H]2Oc3ccc(NS(=O)(=O)c4ccc(OC)cc4)cc3CC(=O)N([C@@H](C)CO)C[C@H]2C)cc1	–	–	–	–	–
CCN(CC)C(=O)N1CCN(S(=O)(=O)c2ccccc2)CC1	–	–	43.5	–	–
CCN(CC)S(=O)(=O)c1ccc(/C=C/C(=O)OCC(=O)Nc2ccc(S(N)(=O)=O)cc2)cc1	–	–	–	–	–
COc1ccc(/C=C/C(=O)O)cc1S(=O)(=O)N1CCCc2ccccc21	–	–	–	–	–
COc1cc2cc(CCCOC(=O)CCC(=O)O)oc(=O)c2cc1OC	–	28	–	–	·
CO[C@H]1CN(C)C(=O)c2ccc(NC(=O)NC(C)C)cc2OC[C@@H](C)N(C(=O)C2CCC2)C[C@@H]1C	–	–	–	–	–
CCc1ccc(NC(=O)CO/N=C(\C)c2cc3ccccc3o2)cc1	–	–	44	–	–
CC(=O)NC[C@@H]1[C@H](c2ccc(-c3cccc(F)c3)cc2)[C@H](CO)N1C(C)=O	–	25	–	–	–
CC(C)OC(=O)CC(=O)CSc1nc2c(c(-c3cccs3)c1C#N)CCC2	–	·	44	–	–
COC(=O)c1cc2c(n(Cc3ccccc3)c1=O)CCCC2=O	–	–	43	–	–
C[C@H](CO)N1C[C@H](C)[C@H](CN(C)S(=O)(=O)c2ccccc2)Oc2c(NC(=O)Nc3cccc4ccccc34)cccc2C1=O	–	–	–	–	–
Cc1cccc(NC(=O)Nc2ccc3c(c2)C(=O)N(C)[C@@H]2CC[C@@H](CC(=O)O)O[C@H]2CO3)c1	–	72	–	–	–
CN(C)C(=O)c1cccc(-c2ccc3c(c2)[C@@H]2[C@@H](CCN2C(=O)c2ccc4c(c2)OCO4)[C@H](CO)N3)c1	·	–	–	·	·
CO[C@@H](CN(C)C(=O)c1cc(Cl)cc(Cl)c1)[C@@H](C)CN(C(=O)Nc1ccc(F)cc1)[C@H](C)CO	–	–	–	–	–
Cn1ccsc1=NC(=O)c1ccc([N+](=O)[O-])o1	–	–	–	–	–
O=C(O)c1ccc(N2C(=O)c3cccc(Oc4ccc(Cl)cc4)c3C2=O)cc1	–	–	44.5	–	–
CC1(C(=O)Nc2ccc3c(c2)OCCO3)CN(S(C)(=O)=O)CC(=O)N1CCc1ccccc1 (stereo not given)	–	–	–	–	·
